From PubChem BioAssay
Only some compounds are listed: those with a hit (about 6.8% of all), similar ones and a draw of the others.
Cy5 interf NS3h – Cy5 fluorescence interference, HCV helicase counter-screen | Cy5-dT15 DNA with NS3h; actives lie on both sides; signal over control mean, under 1 quenches | fluorescence interference ratio at 100 µM | actives 6% (n = 16,000) | AID 720488;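 active = compound fluorescence over control fluorescence at most 0.8, a quencher, or at least a set upper limit, an enhancer; inactive = ratio between 0.8 and the set upper limit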
HCV NS3h FP – hepatitis C NS3 helicase inhibition, primary screen | NS3h Cy5-dT15 DNA binding, fluorescence polarization | inhibition, % at 100 µM | actives 1.6% (n = 16,000) | AID 687043;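 active = inhibition above the average over every tested compound plus 3 SD, cut at about 40% in these data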
Starred values were filed as active, the others as inactive.

SMILES	Cy5 interf NS3h	HCV NS3h FP
CS(=O)(=O)N1CCN(Cc2cccc3ccccc23)CC1	0.69*	10
COc1cc(/C=N\N2CCN(c3ccccc3OC)CC2)ccc1OC(C)=O	0.98	12
COc1ccccc1N(CC(=O)Nc1ccc2ccccc2c1)S(=O)(=O)c1ccccc1	1	14
COc1ccc(N2C(=O)/C(=C\c3cc4c(cc3[N+](=O)[O-])OCO4)SC2=S)cc1	1.1	0
O=C(Nc1ccc(S(=O)(=O)N2CCCCC2)cc1)c1ccc(F)cc1	0.91	9
Cc1ccc2oc(-c3cccc(N)c3C)nc2c1	0.56*	9
CCc1ccccc1NC(=O)CN(c1ccc(Cl)cc1)S(C)(=O)=O	0.99	0
O=C(CN(c1cccc([N+](=O)[O-])c1)S(=O)(=O)c1ccccc1)NCCSc1ccc(Cl)cc1	0.72*	24
CCOc1ccc(N2C(=O)NC(=O)/C(=C\c3ccc(-c4ccc([N+](=O)[O-])cc4OC)o3)C2=O)cc1	1	22
O=C(CN(c1ccc(F)cc1)S(=O)(=O)c1ccccc1)Nc1ccccc1Br	0.97	11
COC(=O)c1cccc(-c2ccc(C=C3C(=O)N(C)C(=O)N(C)C3=O)o2)c1	1.1	7
CCOc1cc(C(=S)N2CCOCC2)cc(Br)c1O	0.72*	21
N#C/C(=C\c1ccc(-c2cc(Cl)ccc2Cl)o1)C(=O)N1CCOCC1	1.1	12
CCOC(=O)c1ccccc1NC(=O)CN(c1ccc(C)cc1)S(=O)(=O)c1ccc(F)cc1	1	1
COc1ccc(N2C(=O)c3ccc(C(=O)Nc4ccccc4I)cc3C2=O)cc1	1	8
O=C(NC(=S)N1CCCCCC1)c1cccnc1	1	5
Cc1cccc(N2C(=O)C(=O)C(=C(O)c3ccccc3)C2c2ccc(F)cc2)c1 (centres undefined)	0.97	6
O=c1oc(-c2ccc(Cl)cc2Cl)nc2ccccc12	1.2	7
CC(C)COc1ccc(C(=O)Nc2ccc(Cl)cc2Cl)cc1	0.99	-5
CCCOc1ccc(C2C3=C(CC(C)(C)CC3=O)OC3=C2C(=O)CC(C)(C)C3)cc1OCC	0.78*	9
CN(C1=NS(=O)(=O)c2cc([N+](=O)[O-])ccc21)c1ccccc1	0.89	-2
O=C1CSC2(N1)C1CC3CC(C1)CC2C3 (centres undefined)	1.2*	-1
COc1ccc(-n2c(=O)c3c4c(sc3n3c(SCC(N)=O)nnc23)CCCC4)cc1	1.1	2
CCOC(=O)c1c(NC(=O)c2cncc(Br)c2)sc(C)c1C	0.97	17
Cc1ccsc1/C=C1\SC(=N)N(c2ccc3c(c2)OCO3)C1=O	1.5*	49*
SMILES	Cy5 interf NS3h	HCV NS3h FP
CCOc1ccc2nc(SCC(=O)c3ccc(C)cc3C)sc2c1	0.76*	4
COc1ccc(OC)c(NC(=O)c2ccc(OCC(C)C)cc2)c1	0.81	15
O=C(O)CN1C(=O)/C(=C/c2ccccc2OCc2ccc([N+](=O)[O-])cc2)SC1=S	1.1	24
Cc1ccc(N2NC(=O)/C(=C/c3cccs3)C2=O)cc1Cl	1	13
Cc1ccccc1NC(=O)C(=O)NCc1ccc(Cl)cc1	1.1	7
Cc1ccc(S(=O)(=O)N2CCN(C3CC4CCC3C4)CC2)cc1 (centres undefined)	0.93	-20
COc1ccc(C2NC(=O)NC(C)=C2C(=O)Nc2cccc(Cl)c2)cc1 (centres undefined)	1	7
COc1ccc(N(Cc2ccc(C(=O)Nc3ccc(OC)c(OC)c3)cc2)S(=O)(=O)c2ccccc2)cc1	0.92	7
COC(=O)c1ccccc1NC(=O)COc1ccc(C)c(C)c1	0.63*	6
CCCC(=O)c1ccc(N2CCN(C(=O)CCC)CC2)c(F)c1	0.75*	14
COc1ccc(C2CC(C(F)(F)F)n3ncc(C(=O)Nc4cccc(C(C)O)c4)c3N2)cc1OC (centres undefined)	0.7*	8
COc1ccc(N(CC(=O)Nc2ccc3ccccc3c2)S(=O)(=O)c2ccc(C)cc2)c(OC)c1	1.1	10
Nc1nc(/C=C/c2cccc([N+](=O)[O-])c2)cc(/C=C/c2cccc([N+](=O)[O-])c2)n1	0.91	-5
CN(C)c1ccc(NC(=O)c2ccc(Cl)cc2)cc1	0.9	10
O=C1C2C3C=CC(C3)C2C(=O)N1/N=C\c1ccc2c(c1)OCO2 (centres undefined)	0.94	2
Cc1cccc(NC(=O)C(=O)NCc2ccccc2Cl)c1C	0.78*	19
Cn1c(-c2ccc(-c3nc4cnccc4n3C)cc2)nc2cnccc21	1.2*	-2
Cc1ccc(C(O)=C2C(=O)C(=O)N(CCCn3ccnc3)C2c2ccccc2)cc1 (centres undefined)	1.1	-5
O=C(CCNc1ccc(F)cc1)c1cccs1	1.1	11
O=[N+]([O-])c1ccc(N2CCOCC2)cc1NCCc1ccccc1	0.67*	30
CCOC(=O)c1c(NC(=O)c2sc3cc(C)ccc3c2Cl)sc(C(N)=O)c1C	0.79*	7
